According to PubChem BioAssay (NCATS):
Results filed as inconclusive are left out. A call without a number means that no potency is given here. Active and inactive are the calls of the source. Calls come from the whole dose curve; as a rule, active = well fitted curve in the direction sought with a large enough effect; inconclusive = small, poorly fitted or top-dose-only effect, or another doubt; inactive = no such curve, though single readings can be large; an effect the other way counts as inactive or inconclusive.

What was measured:
[1] = target: Alpha-galactosidase (Coffea arabica) (UniProt Q42656); assay: Counterscreen for Glucocerebrosidase Inhibitors: qHTS Assay for Coffee Bean alpha-Galactosidase at pH 5.9 (AID 998)
Method in brief: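 Green coffee bean enzyme (2 nM) with 4-methylumbelliferyl alpha-D-galactopyranoside (80 uM) in 50 mM citric acid, 0.005% Tween-20, pH 5.9, 20 min at room temperature; compounds 0.7 nM–77 uM. Stopped at pH 10, fluorescence Ex365/Em440; Hill-fit AC50.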

[2] = qHTS for differential inhibitors of proliferation of Plasmodium falciparum line 7G8 (AID 1815);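 note: potency is the fitted concentration of half-maximal effect; parasite growth measured after three days of incubation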
[3] = qHTS for differential inhibitors of proliferation of Plasmodium falciparum line GB4 (AID 1816); conditions: Potency: Plasmodium falciparum GB4 proliferation inhibition;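 note: potency is the fitted concentration of half-maximal effect; parasite growth measured after 72 h incubation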
[4] = qHTS for differential inhibitors of proliferation of Plasmodium falciparum line 3D7 (AID 1876); note: potency is the fitted concentration of half-maximal effect
[5] = qHTS for differential inhibitors of proliferation of Plasmodium falciparum line D10 (AID 1877);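 note: potency is the fitted concentration of half-maximal effect; parasites grown with compound for 72 h before DNA staining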
[6] = qHTS for differential inhibitors of proliferation of Plasmodium falciparum line W2 (AID 1883); conditions: Potency: Plasmodium falciparum W2 proliferation inhibition;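 note: potency is the fitted concentration of half-maximal effect; parasites grown with compound for 72 h before lysis and staining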

Chain of Alpha-galactosidase (Coffea arabica) (Q42656 whole entry, looked up): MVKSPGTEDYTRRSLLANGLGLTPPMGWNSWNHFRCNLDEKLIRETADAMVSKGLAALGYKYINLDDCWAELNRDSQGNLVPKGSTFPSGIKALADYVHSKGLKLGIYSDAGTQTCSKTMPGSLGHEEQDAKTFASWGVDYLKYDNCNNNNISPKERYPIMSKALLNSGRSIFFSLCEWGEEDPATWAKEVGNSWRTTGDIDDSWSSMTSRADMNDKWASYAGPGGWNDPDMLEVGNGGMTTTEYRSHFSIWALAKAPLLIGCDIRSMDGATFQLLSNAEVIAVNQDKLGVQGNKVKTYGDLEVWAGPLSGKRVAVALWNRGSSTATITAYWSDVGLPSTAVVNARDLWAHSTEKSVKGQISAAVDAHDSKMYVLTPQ

SMILES: CCCCNc1ccc(C(=O)OCCN(C)C)cc1
- outcome [1]: inactive

SMILES: Clc1ccc(Cn2c(CN3CCCC3)nc3ccccc32)cc1
- outcome [1]: inactive

SMILES: CSc1ccc(C(=O)c2[nH]c(=O)[nH]c2C)cc1
- outcome [1]: inactive

SMILES: C(=C\c1ccccc1)/CN1CCN(C(c2ccccc2)c2ccccc2)CC1
- outcome [1]: inactive

SMILES: CN1CCC(=C2c3ccccc3CC(=O)c3sccc32)CC1
- outcome [1]: inactive

SMILES: NC(N)=N/N=C/c1c(Cl)cccc1Cl
- Potency [2]: 11.2 µM (active)
- Potency [3]: 11.2 µM (active)
- Potency [4]: 6.31 µM (active)
- Potency [5]: 11.2 µM (active)
- Potency [6]: 3.98 µM (active)

SMILES: O=C(O)CN(CCOCCOCCN(CC(=O)O)CC(=O)O)CC(=O)O
- outcome [1]: inactive

SMILES: O=C(O)CP(=O)(O)O
- outcome [1]: inactive
